Several values for one entry are separate records, joined by “and”; a condition that tells them apart may be missing. Equal values may be shown once. Inconclusive results are not listed. Activity calls are given as the source filed them. The call rests on the fitted dose curve; in most records, active means well fitted curve in the direction sought with a large enough effect in the repeat runs; inconclusive means weak or mixed curves; inactive means no such curve, though single readings can be large; an effect the other way counts as inactive or inconclusive.
Tests used:
[1] = Human pregnane X receptor (PXR) small molecule agonists, qHTS cell viability counter screen (AID 1346977); further: nearly all actives have a fitted effect of over 50% in size
Summary of the method: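 Measures live-cell protease fluorescence (CellTiter-Fluor) in PXR-Luc HepG2 cells treated 24hr with compounds at 37C. Cells had 5hr to attach before pin transfer of DMSO solutions.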

[2] = Caspase-3/7 induction in HepG2 cells by small molecules, qHTS assay (AID 1346978); further: nearly all actives have a fitted effect of over 15% in size
Summary of the method: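 Caspase-3/7 induction was measured by Caspase-Glo 3/7 luminescence (30 min, room temperature) after a 17 hr compound exposure of wild-type HepG2 cells seeded at 2,000 per well and pre-incubated 5 hr.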

[3] = Caspase-3/7 induction in CHO-K1 cells by small molecules, qHTS cell viability counter screen (AID 1346979); further: nearly all actives have a fitted effect of over 35% in size
Summary of the method: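 In the same wells as the caspase read, viability of compound-treated wild-type CHO-K1 cells was assessed using CellTiter-Fluor, added after 16hr at 37C and measured by fluorescence following 1hr further incubation.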

[4] = Caspase-3/7 induction in CHO-K1 cells by small molecules, qHTS assay (AID 1346980); further: nearly all actives have a fitted effect of over 15% in size
Summary of the method: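 Luminescent Caspase-Glo 3/7 read (30min, room temperature) quantified apoptosis induction. Cells were wild-type CHO-K1, treated with compound for 17hr at 37 C and 5% CO2.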

[5] = Caspase-3/7 induction in HepG2 cells by small molecules, qHTS cell viability counter screen (AID 1346981); further: series mostly up to about 92 µM; nearly all actives have a fitted effect of over 30% in size
Summary of the method: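 Wild-type HepG2 cells, 2,000/well, settled 5 hr at 37 C, 5% CO2 before compound addition. Viability read by CellTiter-Fluor fluorescence, reagent added after 16 hr compound exposure, then 1 hr at 37C, in the same wells as the caspase read.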

[6] = target: Nuclear receptor subfamily 1 group I member 2 (Homo sapiens) (UniProt O75469); assay: Human pregnane X receptor (PXR) small molecule agonists, qHTS assay (AID 1346982); further: nearly all actives have a fitted effect of over 35% in size
Nuclear receptor subfamily 1 group I member 2 (Homo sapiens), sequence (O75469 whole entry, looked up): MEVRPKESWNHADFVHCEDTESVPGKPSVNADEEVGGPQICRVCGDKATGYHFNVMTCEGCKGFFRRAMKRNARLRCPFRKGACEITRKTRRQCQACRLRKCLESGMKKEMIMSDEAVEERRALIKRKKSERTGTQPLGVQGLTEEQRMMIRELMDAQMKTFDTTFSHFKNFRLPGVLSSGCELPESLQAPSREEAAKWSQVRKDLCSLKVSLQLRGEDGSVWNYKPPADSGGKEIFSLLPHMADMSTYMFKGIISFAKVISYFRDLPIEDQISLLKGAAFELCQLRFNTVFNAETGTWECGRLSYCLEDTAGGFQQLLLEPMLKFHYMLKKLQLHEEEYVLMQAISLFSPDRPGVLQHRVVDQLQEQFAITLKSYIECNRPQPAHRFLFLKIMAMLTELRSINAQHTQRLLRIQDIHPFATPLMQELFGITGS
Summary of the method: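 PXR-Luc HepG2 reporter cells (CYP3A4-driven luciferase) in 5% charcoal-stripped FBS medium, plated 5 h before compound addition, then treated 24 h at 37C. Luciferase read by ONE-Glo luminescence after 30 min at room temperature.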

[7] = target: Nuclear receptor subfamily 1 group I member 2 (Rattus norvegicus) (UniProt Q9R1A7); assay: Rat pregnane X receptor (rPXR) activation by small molecules, qHTS assay (AID 1346983); conditions: rPXR luciferase reporter cells, One-Glo luminescence, 24 h; max activation: hits give high values; further: nearly all actives have a fitted effect of over 20% in size
Nuclear receptor subfamily 1 group I member 2 (Rattus norvegicus), sequence (Q9R1A7 whole entry, looked up): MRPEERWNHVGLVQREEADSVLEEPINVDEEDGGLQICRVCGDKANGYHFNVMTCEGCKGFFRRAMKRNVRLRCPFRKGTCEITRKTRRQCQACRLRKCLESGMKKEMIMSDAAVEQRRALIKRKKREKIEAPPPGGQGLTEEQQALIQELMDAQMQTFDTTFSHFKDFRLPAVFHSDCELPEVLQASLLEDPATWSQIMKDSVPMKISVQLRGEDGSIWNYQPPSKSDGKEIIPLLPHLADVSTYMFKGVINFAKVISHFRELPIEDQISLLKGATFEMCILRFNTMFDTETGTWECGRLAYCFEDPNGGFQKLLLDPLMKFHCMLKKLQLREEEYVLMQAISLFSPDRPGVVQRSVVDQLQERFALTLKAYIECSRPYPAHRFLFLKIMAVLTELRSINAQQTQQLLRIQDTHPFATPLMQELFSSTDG
Summary of the method: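 Luminescent readout (One-Glo luciferase, 30 min room temperature) followed 24 hr compound treatment at 37 C of rPXR cells plated 2,000 per well and preincubated 5hr; qHTS format with compounds delivered in DMSO.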

[8] = target: Nuclear receptor subfamily 1 group I member 2 (Homo sapiens) (UniProt O75469); assay: CYP3A4 induction through human pregnane X receptor (PXR) by small molecules, qHTS assay (AID 1346984); further: nearly all actives have a fitted effect of over 40% in size
Summary of the method: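 DPX-2 HepG2 cells carrying a PXR response element and CYP3A4-promoter luciferase construct, treated with compounds 24 hr at 37C. Then P450-Glo CYP3A4 Luciferin-IPA substrate (3uM final) for 3 hr at 37C, One-Glo added, luminescence read.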

[9] = target: Nuclear receptor subfamily 1 group I member 2 (Homo sapiens) (UniProt O75469); assay: Human pregnane X receptor (PXR) activation by small molecules, qHTS assay (AID 1346985); further: nearly all actives have a fitted effect of over 40% in size
Summary of the method: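 DPX-2 cells (HepG2 co-transfected with a PXR response element and a CYP3A4-promoter luciferase construct) were seeded at 2,000 per well, rested 5 hr at 37C, then exposed to DMSO-dissolved compounds for 24 hr. Activation was read as luciferase luminescence.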

[10] = target: Cytochrome P450 2D6 (Homo sapiens) (UniProt P10635); assay: Cytochrome P450 Family 2 Subfamily D Member 6 (CYP2D6) small molecule antagonists: luciferase reporter qHTS assay (AID 1671196); further: series mostly up to about 120 µM; nearly all actives have a fitted effect of over 50% in size
Cytochrome P450 2D6 (Homo sapiens), sequence (P10635 whole entry, looked up): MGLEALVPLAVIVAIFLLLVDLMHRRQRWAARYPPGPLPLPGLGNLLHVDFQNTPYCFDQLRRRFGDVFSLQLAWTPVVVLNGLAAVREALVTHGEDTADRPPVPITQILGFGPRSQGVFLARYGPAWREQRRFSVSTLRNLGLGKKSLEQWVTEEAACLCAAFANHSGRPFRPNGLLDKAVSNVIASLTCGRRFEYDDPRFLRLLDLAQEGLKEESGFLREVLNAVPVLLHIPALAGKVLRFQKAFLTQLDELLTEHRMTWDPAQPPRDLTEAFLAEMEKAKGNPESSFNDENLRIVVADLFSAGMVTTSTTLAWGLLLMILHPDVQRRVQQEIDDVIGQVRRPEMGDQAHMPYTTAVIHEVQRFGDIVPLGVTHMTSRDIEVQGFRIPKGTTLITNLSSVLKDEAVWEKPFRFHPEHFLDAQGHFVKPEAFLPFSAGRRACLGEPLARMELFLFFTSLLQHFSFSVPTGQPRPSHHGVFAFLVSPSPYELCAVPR
Summary of the method: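 Cell-free P450-Glo system: CYP2D6 with proluciferin substrate was pre-incubated with compound for 10 min, then reacted with NADPH regeneration for 1 h at room temperature. Luciferin product was detected after 20 min, and data were reported as relative luminescence units.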
On the % scale 0 is the no-effect control and ±100 the full control effect.

CN(C)[C@@H]1C(=O)C(C(=O)NCN2CCCC2)=C(O)[C@@]2(O)C(=O)C3=C(O)c4c(O)cccc4[C@@](C)(O)C3C[C@@H]12 (stereo not given in full)
inactive: Potency [1] | outcome [2] | Potency [3] | outcome [4] | Potency [5] | Potency [6] | max activation [7] 1.07% and -3.86% | Potency [8] | Potency [9]

Cc1nc2ccc(CN(C)c3ccc(C(=O)N[C@@H](CCC(=O)O)C(=O)O)s3)cc2c(=O)[nH]1
inactive: Potency [1] | outcome [2] | Potency [3] | outcome [4] | Potency [5] | Potency [6] | max activation [7] -1.92% | Potency [8] | Potency [9] | Potency [10]

Cc1c(N)c(=O)n(-c2ccccc2)n1C
inactive: Potency [1] | outcome [2] | Potency [3] | outcome [4] | Potency [5]

CCN[C@@H]1C[C@H](N)[C@@H](OC2OC(CN)=CCC2N)[C@H](O)[C@H]1O[C@H]1OC[C@](C)(O)[C@H](NC)[C@H]1O (stereo not given in full)
inactive: activity change, negative = cytotoxicity [1] 1.73% [at 0.349 µM] | caspase activation [2] 0.0658% [at 0.349 µM] | activity change, negative = cytotoxicity [3] 2.16% [at 0.349 µM] | caspase-3/7 activation [4] -0.394% [at 0.349 µM] | activity change, negative = cytotoxicity [5] 3.51% [at 0.349 µM] | activation [6] -3.06% [at 0.349 µM] | max activation [7] -4.25% | Potency [8] | Potency [9]

CC(=O)c1ccc2ccccc2c1
inactive: Potency [1] | outcome [2] | Potency [3] | outcome [4] | Potency [5] | Potency [6]

C=CC(=O)OCCCl
inactive: Potency [1] | outcome [2] | Potency [3] | outcome [4] | Potency [5] | Potency [6]

COc1cc(C(=O)NCc2ccc(OCCN(C)C)cc2)cc(OC)c1OC
inactive: Potency [1] | outcome [2] | Potency [3] | outcome [4] | Potency [5] | Potency [6] | max activation [7] 4.67% | Potency [9]

CCNS(=O)(=O)c1ccc(C)cc1
inactive: Potency [1] | outcome [2] | Potency [3] | outcome [4] | Potency [5] | Potency [6]

CCOCC(C)O (stereo not given)
inactive: Potency [1] | outcome [2] | Potency [3] | outcome [4] | Potency [5]

CC(=O)OCC(=O)[C@@]1(O)[C@H](C)C[C@H]2[C@@H]3CCC4=CC(=O)C=C[C@]4(C)[C@@]3(F)[C@@H](O)C[C@@]21C
inactive: Potency [1] | outcome [2] | Potency [3] | outcome [4] | Potency [5] | Potency [6] | Potency [8] | Potency [9] | Potency [10]

CC(C)C[C@@H](N)C(=O)O
inactive: activity change, negative = cytotoxicity [1] 28.2% [at 19 µM] | caspase activation [2] -0.781% [at 19 µM] | activity change, negative = cytotoxicity [3] -2.25% [at 19 µM] | caspase-3/7 activation [4] -0.0944% [at 19 µM] | activity change, negative = cytotoxicity [5] 1.16% [at 19 µM]

CC(=O)N1C[C@H](O)C[C@H]1C(=O)O
inactive: Potency [1] | outcome [2] | Potency [3] | outcome [4] | Potency [5] | Potency [6] | max activation [7] -1.61% | Potency [8] | Potency [9] | Potency [10]

C[C@H]1C[C@H]2[C@@H]3CCC4=CC(=O)C=C[C@]4(C)[C@H]3C(=O)C[C@]2(C)[C@@]1(O)C(=O)CO
inactive: Potency [1] | outcome [2] | Potency [3] | outcome [4] | Potency [5]

C1CCC2=NCCCN2CC1
inactive: Potency [1] | outcome [2] | Potency [3] | outcome [4] | Potency [5]

CCCCCCCCCCCCCCCCCCO
inactive: Potency [1] | outcome [2] | Potency [3] | outcome [4] | Potency [5] | Potency [6] | max activation [7] -0.712% | Potency [8] | Potency [9] | Potency [10]

O=C(O)CC(C(=O)O)S(=O)(=O)O (stereo not given)
inactive: Potency [1] | outcome [2] | Potency [3] | outcome [4] | Potency [5] | Potency [6]

N[C@H](C(=O)O)[C@@H](O)c1ccc(O)c(O)c1
inactive: Potency [1] | outcome [2] | Potency [3] | outcome [4] | Potency [5] | Potency [6] | max activation [7] -4.66% | Potency [8] | Potency [9] | Potency [10]

C=C(C)C(=O)OCC1CCCO1 (stereo not given)
inactive: Potency [1] | outcome [2] | Potency [3] | outcome [4] | Potency [5]

CC[C@H]1OC(=O)[C@H](C)[C@@H](O[C@H]2C[C@@](C)(OC)[C@@H](O)[C@H](C)O2)[C@H](C)[C@@H](O[C@@H]2O[C@H](C)C[C@H](N(C)C)[C@H]2O)[C@](C)(OC)C[C@@H](C)C(=O)[C@H](C)[C@@H](O)[C@]1(C)O
inactive: Potency [1] | outcome [2] | Potency [3] | outcome [4] | Potency [5] | Potency [6] | max activation [7] -0.482% | Potency [8] | Potency [9] | Potency [10]

CC(C)C(=O)OC(=O)C(C)C
inactive: Potency [1] | outcome [2] | Potency [3] | outcome [4] | Potency [5] | Potency [6]

O=C(O)CNC(=O)c1ccc(CO)o1
inactive: Potency [1] | outcome [2] | Potency [3] | outcome [4] | Potency [5] | Potency [6]

CO/N=C(\C(=O)N[C@@H]1C(=O)N2C(C(=O)O)=C(CSc3nc(=O)c(O)nn3C)CS[C@H]12)c1csc(N)n1
inactive: Potency [1] | outcome [2] | Potency [3] | outcome [4] | Potency [5] | Potency [6] | max activation [7] -3.34% | Potency [8] | Potency [9]

Nc1ccncc1N
inactive: Potency [1] | outcome [2] | Potency [3] | outcome [4] | Potency [5] | Potency [6] | max activation [7] -0.418% | Potency [8] | Potency [9] | Potency [10]

CCN(CC#N)c1cccc(C)c1
inactive: Potency [1] | outcome [2] | Potency [3] | outcome [4] | Potency [5]

COc1cccc(OC)c1C(=O)N[C@@H]1C(=O)N2[C@@H]1SC(C)(C)[C@@H]2C(=O)O
inactive: Potency [1] | outcome [2] | Potency [3] | outcome [4] | Potency [5] | Potency [6] | max activation [7] -1.79% | Potency [8] | Potency [9] | Potency [10]

Source: PubChem BioAssay (Tox21)
